# Chlamy TAG – increases triacylglycerol in Chlamydomonas reinhardtii; Chlamydomonas reinhardtii TAG, Nile Red fluorescence, 72 h; calls only at 10 µM (by protocol); hit rate 0.84% among 44,000; call rule not given here;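 note: hits raise Nile Red signal meaning more stored TAG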
# * hit, by the source's call; i = inactive; + = active, no number. Shown is part of a subset that was picked to be rich in hits.
SMILES,Chlamy TAG
CSc1ccc(CN2CCN(c3ccccc3C)CC2)cc1,i
COc1ccc(CN2CCN(c3ccccc3)CC2)cc1O,i
O=[N+]([O-])c1ccc(CN2CCN(Cc3ccccc3)CC2)cc1,+
Cc1c(CCN)c2ccccc2n1-c1ccccc1,i
CN1CCN(Cc2ccoc2)CC1,i
COc1ccc(CCN(C)Cc2cccc([N+](=O)[O-])c2)cc1OC,i
COc1ccc(N2CCN(Cc3ccc(F)cc3)CC2)cc1,i
OCCN1CCN(Cc2ccc(F)cc2)CC1,i
O=C(Cc1ccccc1)N1CCN(Cc2ccc([N+](=O)[O-])cc2)CC1,i
COc1ccc(CN2CCN(C)CC2)cc1,i
Clc1ccc(CN2CCN(Cc3ccc4c(c3)OCO4)CC2)cc1,i
COc1cc(CN2CCN(C)CC2)cc(OC)c1,i
Oc1ccc(CN2CCN(c3ccccc3Cl)CC2)cc1,+
COc1ccc(O)c(CN2CCN(c3cc(C)ccc3C)CC2)c1,i
COc1ccc(C(O)(C(=O)O)c2ccc(OC)cc2)cc1,i
O=c1[nH]c2ccccc2c(=O)n1-c1ccccc1F,i
COc1ccccc1N1CCN(Cc2ccc(F)c(Br)c2)CC1,i
CC(=O)c1ccc(N2CCN(Cc3ccc(Br)cc3)CC2)cc1,i
O=[N+]([O-])c1ccc(CN2CCN(c3ccc(F)cc3)CC2)cc1,+
COc1cccc(CN2CCN(c3cccc(Cl)c3)CC2)c1,i
CC1CCCC(NC2CCC(O)CC2)C1 (stereo unspecified),i
CCCCn1c(=O)c(C(=O)Nc2ccc(O)cc2)c(O)c2ccccc21,i
CCCCOc1ccc(CN2CCN(CC)CC2)cc1,i
Clc1cccc(N2CCN(Cc3ccccc3Cl)CC2)c1,i
Cc1cccc(N2CCN(Cc3ccc(F)cc3)CC2)c1C,i
SMILES,Chlamy TAG
CCOc1ccc(CN2CCN(c3ccc(F)cc3)CC2)cc1,+
CCc1ccc(CN2CCN(c3ccccc3C)CC2)cc1,+
CN(C)/C=C/c1c(C=O)c2cc([N+](=O)[O-])ccc2n1Cc1ccccc1,i
Cc1cccc(N2CCN(Cc3ccc(N(C)C)cc3)CC2)c1C,i
O=[N+]([O-])c1ccccc1CN1CCN(Cc2ccc(F)cc2)CC1,i
CCOc1cc(CN2CCN(c3ccccc3C)CC2)ccc1O,i
Nc1ccc(F)cc1C(=O)c1ccccc1,+
CC(=O)N[C@@H](C)Cc1ccccc1,i
CCOc1ccc(CN2CCN(c3ccc(OC)cc3)CC2)cc1,i
N/C(=N/[N+](=O)[O-])Nc1ccc(NC(=O)c2ccccn2)cc1,i
OCCN1CCN(Cc2ccc(Cl)cc2)CC1,i
COc1ccccc1N1CCN(Cc2ccc(F)cc2)CC1,+
Clc1ccccc1N1CCN(Cc2ccccc2)CC1,i
Cc1ccccc1N1CCN(Cc2ccc(O)cc2)CC1,+
CCc1ccc(CN2CCN(CC)CC2)cc1,+
CCOc1cc(CN2CCN(c3ccc(F)cc3)CC2)ccc1O,i
Fc1ccc(N2CCN(Cc3ccc(Cl)cc3)CC2)cc1,i
CCOc1ccc(CN2CCN(c3ccccc3OC)CC2)cc1,+
NCCc1nc(N)n[nH]1,i
O=[N+]([O-])c1ccc(N2CCN(Cc3cccc(Cl)c3)CC2)cc1,i
Oc1cccc(CN2CCN(c3ccc(F)cc3)CC2)c1,i
Clc1ccc(CN2CCN(c3ccccc3)CC2)cc1Cl,i
Cc1ccc(CN2CCN(C)CC2)o1,i
CN1CCN(c2ccc([N+](=O)[O-])cc2C(N)=O)CC1,i
COc1ccc(CNCCc2cccc(Cl)c2)cc1OC,i
Cc1cccc(N2CCN(Cc3ccccc3)CC2)c1C,i
COC1CCCCC1NC1CCCCC1 (stereo unspecified),i
Clc1cccc(CN2CCN(Cc3ccc4c(c3)OCO4)CC2)c1,i
COc1ccc(CCN(C)Cc2ccc([N+](=O)[O-])cc2)cc1OC,+
COc1ccc(N2CCN(Cc3ccc(Cl)c(Cl)c3)CC2)cc1,i
